{"source": "the supplement of paper PMC11732987", "about": "“Enantioselective OTUD7B fragment discovery through chemoproteomics screening and high-throughput optimisation” (Communications Chemistry, 2025)", "assay_in_all_cases": "log2 ratio of Biotin-Ahx-Ub-VS probe labelling (fragment/DMSO); higher = less target engagement (more negative = stronger competition), active = hit call of the paper (q ≤ 0.05, log2 ratio ≤ -1)", "settings_in_all_cases": "compound concentration: 200 uM; treatment time: 3 h", "key": {"[1]": {"biological_target": "T1, ALG13 (UniProt Q9NP73)", "T1 sequence (whole entry)": "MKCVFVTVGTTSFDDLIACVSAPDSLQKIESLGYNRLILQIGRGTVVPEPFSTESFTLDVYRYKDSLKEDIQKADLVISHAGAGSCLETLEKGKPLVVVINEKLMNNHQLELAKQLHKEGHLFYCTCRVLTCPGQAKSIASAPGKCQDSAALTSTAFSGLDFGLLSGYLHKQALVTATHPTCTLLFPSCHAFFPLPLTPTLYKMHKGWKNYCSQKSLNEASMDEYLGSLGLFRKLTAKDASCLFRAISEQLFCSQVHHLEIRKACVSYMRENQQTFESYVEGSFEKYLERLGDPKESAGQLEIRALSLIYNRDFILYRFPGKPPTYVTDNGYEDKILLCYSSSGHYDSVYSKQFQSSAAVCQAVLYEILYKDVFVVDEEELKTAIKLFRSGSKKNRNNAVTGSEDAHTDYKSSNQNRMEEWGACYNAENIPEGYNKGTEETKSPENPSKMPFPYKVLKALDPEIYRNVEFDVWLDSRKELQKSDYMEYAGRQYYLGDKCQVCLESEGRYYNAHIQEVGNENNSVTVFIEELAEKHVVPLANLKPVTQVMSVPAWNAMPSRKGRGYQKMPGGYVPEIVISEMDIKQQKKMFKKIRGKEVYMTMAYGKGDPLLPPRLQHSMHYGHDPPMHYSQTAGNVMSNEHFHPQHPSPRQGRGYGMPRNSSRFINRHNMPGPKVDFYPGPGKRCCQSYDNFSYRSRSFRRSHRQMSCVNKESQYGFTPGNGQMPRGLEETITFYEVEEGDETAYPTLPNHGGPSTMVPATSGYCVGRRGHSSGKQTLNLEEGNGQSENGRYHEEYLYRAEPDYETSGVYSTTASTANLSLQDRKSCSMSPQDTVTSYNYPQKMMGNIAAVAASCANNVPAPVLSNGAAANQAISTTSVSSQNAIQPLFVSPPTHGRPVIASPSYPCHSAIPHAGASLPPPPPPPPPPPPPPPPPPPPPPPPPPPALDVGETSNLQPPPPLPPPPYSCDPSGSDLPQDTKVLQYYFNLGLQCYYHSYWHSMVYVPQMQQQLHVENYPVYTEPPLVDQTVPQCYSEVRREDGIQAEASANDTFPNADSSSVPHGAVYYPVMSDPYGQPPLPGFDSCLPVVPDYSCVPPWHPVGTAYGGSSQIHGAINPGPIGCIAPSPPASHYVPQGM", "outline": "(§1)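 Fragment (200 µM) or vehicle was incubated for 3 h with triplicate HEK293T lysate samples of 495 µg, which were then treated with Biotin-Ahx-Ub-VS at 0.5 µM final for 1 h. Labelled DUBs were enriched on NeutrAvidin, digested with LysC and trypsin, and analysed by diaPASEF LC-MS/MS. Values are average log2 fragment/vehicle ratios from an unpaired t-test on global-median-normalised Spectronaut label-free quantities, using proteins with ≥2 unique peptides.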"}, "[2]": {"biological_target": "ATXN3 (UniProt P54252)", "sequence (P54252 whole entry)": "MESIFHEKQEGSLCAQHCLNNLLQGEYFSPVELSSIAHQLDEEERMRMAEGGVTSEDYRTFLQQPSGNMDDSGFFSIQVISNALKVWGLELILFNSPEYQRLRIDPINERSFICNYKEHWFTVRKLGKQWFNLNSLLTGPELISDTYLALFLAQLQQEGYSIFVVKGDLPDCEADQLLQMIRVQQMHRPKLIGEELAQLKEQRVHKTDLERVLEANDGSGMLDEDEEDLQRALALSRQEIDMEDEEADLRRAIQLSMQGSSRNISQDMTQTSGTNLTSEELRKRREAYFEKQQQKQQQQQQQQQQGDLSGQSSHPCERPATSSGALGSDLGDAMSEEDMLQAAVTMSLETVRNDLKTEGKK", "outline": "as §1"}, "[3]": {"biological_target": "T2, BAP1 (UniProt Q92560)", "T2 sequence (whole entry)": "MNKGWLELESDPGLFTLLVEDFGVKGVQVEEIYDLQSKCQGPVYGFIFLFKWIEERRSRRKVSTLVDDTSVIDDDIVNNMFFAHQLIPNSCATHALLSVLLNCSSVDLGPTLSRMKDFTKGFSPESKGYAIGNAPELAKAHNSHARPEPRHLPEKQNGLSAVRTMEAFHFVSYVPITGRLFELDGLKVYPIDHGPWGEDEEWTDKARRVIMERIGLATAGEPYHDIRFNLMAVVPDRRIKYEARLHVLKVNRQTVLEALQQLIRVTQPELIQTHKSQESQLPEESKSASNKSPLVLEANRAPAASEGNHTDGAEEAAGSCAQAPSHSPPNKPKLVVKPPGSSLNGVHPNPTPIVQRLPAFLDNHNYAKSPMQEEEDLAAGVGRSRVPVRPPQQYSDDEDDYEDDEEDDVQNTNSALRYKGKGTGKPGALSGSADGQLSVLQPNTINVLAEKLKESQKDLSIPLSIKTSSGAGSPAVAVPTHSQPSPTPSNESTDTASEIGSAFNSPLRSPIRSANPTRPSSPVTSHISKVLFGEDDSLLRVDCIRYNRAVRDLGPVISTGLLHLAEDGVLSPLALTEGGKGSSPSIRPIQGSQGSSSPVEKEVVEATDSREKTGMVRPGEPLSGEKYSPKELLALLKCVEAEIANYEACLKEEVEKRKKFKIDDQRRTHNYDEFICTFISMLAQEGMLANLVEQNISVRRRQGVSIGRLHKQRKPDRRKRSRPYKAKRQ", "outline": "as §1"}, "[4]": {"biological_target": "EIF3F (UniProt O00303)", "sequence (O00303 whole entry)": "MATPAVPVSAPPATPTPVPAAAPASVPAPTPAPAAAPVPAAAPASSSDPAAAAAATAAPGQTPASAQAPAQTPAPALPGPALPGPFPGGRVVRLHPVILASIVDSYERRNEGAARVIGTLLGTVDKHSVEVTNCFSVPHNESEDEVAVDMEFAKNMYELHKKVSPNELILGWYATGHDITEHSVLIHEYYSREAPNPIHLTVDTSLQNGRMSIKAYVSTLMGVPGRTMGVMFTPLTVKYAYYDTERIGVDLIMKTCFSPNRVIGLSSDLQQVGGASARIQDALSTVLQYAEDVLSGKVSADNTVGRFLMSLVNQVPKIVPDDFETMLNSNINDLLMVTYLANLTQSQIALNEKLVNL", "outline": "as §1"}, "[5]": {"biological_target": "EIF3H (UniProt O15372)", "sequence (O15372 whole entry)": "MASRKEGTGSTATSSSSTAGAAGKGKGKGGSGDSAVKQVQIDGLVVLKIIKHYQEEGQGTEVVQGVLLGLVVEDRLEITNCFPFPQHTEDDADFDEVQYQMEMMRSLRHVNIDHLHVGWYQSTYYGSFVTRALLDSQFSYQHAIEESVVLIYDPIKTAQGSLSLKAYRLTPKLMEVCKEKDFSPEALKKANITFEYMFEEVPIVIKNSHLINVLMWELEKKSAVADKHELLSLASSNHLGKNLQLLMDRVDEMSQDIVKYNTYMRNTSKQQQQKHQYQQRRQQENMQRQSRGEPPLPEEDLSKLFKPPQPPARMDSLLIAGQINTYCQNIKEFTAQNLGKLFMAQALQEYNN", "outline": "as §1"}, "[6]": {"biological_target": "T3, FAM105A (UniProt Q9NUU6)", "T3 sequence (whole entry)": "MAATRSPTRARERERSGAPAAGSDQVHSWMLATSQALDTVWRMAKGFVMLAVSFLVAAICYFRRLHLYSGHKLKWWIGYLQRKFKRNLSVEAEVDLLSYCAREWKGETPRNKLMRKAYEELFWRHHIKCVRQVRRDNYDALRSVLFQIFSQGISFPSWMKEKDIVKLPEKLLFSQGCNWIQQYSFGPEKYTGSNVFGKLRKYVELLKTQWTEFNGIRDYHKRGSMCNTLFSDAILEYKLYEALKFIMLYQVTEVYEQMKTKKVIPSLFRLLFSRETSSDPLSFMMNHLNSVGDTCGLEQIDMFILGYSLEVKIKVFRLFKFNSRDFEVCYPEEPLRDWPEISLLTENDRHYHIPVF", "outline": "as §1"}, "[7]": {"biological_target": "OTUB1 (UniProt Q96FW1)", "sequence (Q96FW1 whole entry)": "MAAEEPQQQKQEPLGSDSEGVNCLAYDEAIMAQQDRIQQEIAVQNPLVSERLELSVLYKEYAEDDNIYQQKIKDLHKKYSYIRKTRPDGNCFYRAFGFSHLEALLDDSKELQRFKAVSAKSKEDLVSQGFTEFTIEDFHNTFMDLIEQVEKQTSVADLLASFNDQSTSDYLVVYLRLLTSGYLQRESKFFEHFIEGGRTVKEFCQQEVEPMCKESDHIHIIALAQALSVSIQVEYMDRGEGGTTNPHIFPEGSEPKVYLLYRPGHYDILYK", "outline": "as §1"}, "[8]": {"biological_target": "T4, OTUD4 (UniProt Q01804)", "T4 sequence (whole entry)": "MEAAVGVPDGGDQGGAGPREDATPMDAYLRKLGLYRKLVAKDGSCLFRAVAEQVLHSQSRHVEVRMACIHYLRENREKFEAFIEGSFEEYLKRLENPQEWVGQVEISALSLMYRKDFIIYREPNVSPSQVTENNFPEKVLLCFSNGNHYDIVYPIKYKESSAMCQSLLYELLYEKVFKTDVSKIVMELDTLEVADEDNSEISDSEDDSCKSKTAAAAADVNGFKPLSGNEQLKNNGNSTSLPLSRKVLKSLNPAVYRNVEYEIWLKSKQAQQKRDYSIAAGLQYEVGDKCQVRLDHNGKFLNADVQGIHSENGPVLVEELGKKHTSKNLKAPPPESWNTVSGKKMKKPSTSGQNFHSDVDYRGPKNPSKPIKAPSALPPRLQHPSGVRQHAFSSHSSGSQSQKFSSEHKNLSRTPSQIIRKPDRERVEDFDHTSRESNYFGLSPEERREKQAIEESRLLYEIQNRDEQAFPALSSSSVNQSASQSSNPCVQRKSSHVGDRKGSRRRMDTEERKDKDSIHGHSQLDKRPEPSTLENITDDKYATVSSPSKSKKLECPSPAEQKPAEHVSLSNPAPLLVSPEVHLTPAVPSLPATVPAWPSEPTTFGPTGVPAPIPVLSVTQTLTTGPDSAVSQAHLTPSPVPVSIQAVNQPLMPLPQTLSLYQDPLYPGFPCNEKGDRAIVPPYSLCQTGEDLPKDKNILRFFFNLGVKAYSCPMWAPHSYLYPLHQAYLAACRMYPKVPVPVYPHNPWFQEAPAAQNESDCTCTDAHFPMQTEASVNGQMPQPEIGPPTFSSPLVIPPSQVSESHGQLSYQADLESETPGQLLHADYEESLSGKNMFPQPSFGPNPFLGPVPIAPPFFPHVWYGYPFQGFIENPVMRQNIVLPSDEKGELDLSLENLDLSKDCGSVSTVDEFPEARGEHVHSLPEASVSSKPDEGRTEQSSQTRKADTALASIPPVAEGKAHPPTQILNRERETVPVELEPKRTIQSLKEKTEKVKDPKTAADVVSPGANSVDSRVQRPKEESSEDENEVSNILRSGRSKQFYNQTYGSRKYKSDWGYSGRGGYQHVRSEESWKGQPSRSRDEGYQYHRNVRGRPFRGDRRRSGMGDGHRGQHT", "outline": "as §1"}, "[9]": {"biological_target": "T5, OTUD5 (UniProt Q96G74)", "T5 sequence (whole entry)": "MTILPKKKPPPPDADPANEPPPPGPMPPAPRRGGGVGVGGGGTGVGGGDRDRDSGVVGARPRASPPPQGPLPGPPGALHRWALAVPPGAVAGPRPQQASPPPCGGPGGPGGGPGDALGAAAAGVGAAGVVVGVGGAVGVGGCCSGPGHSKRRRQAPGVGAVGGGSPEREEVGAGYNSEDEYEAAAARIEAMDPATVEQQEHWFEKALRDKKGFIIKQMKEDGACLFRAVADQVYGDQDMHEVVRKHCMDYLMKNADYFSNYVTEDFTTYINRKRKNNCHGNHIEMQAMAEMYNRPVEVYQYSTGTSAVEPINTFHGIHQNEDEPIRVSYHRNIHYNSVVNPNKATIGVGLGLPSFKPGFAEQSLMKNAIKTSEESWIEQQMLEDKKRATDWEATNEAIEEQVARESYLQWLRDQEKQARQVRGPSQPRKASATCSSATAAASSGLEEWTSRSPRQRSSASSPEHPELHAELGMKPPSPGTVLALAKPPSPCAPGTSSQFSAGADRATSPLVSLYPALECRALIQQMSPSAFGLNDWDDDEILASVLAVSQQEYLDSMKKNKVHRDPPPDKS", "outline": "as §1"}}, "note": "Values without a mark were called inactive.", "data": [{"smiles": "C[C@@H](NC(=O)CCl)c1cccc(C#N)c1", "values": [{"measurement": "log2 ratio of Biotin-Ahx-Ub-VS probe labelling", "setting": "[1]", "result": 0.118}, {"measurement": "log2 ratio of Biotin-Ahx-Ub-VS probe labelling", "setting": "[2]", "result": -0.463}, {"measurement": "log2 ratio of Biotin-Ahx-Ub-VS probe labelling", "setting": "[3]", "result": "-2.8 (active)"}, {"measurement": "log2 ratio of Biotin-Ahx-Ub-VS probe labelling", "setting": "[4]", "result": -0.345}, {"measurement": "log2 ratio of Biotin-Ahx-Ub-VS probe labelling", "setting": "[5]", "result": 0.144}, {"measurement": "log2 ratio of Biotin-Ahx-Ub-VS probe labelling", "setting": "[6]", "result": 0.148}, {"measurement": "log2 ratio of Biotin-Ahx-Ub-VS probe labelling", "setting": "[7]", "result": -0.229}, {"measurement": "log2 ratio of Biotin-Ahx-Ub-VS probe labelling", "setting": "[8]", "result": -0.372}, {"measurement": "log2 ratio of Biotin-Ahx-Ub-VS probe labelling", "setting": "[9]", "result": -0.284}]}]}
